Source: PubChem BioAssay (National Center for Advancing Translational Sciences (NCATS))
FBPA Giardia inh: inhibitors of Giardia lamblia fructose-1,6-bisphosphate aldolase. A8B2U2. purified Giardia FBPA. Potency, µM (series often up to 59.6 µM), inactives show top-dose activity, negative = inhibition, actives largely listed as inhibitors. actives 0.71% (n = 290,000); note: nearly all actives have a fitted effect of over 55% in size
Target sequence (A8B2U2 whole entry, looked up): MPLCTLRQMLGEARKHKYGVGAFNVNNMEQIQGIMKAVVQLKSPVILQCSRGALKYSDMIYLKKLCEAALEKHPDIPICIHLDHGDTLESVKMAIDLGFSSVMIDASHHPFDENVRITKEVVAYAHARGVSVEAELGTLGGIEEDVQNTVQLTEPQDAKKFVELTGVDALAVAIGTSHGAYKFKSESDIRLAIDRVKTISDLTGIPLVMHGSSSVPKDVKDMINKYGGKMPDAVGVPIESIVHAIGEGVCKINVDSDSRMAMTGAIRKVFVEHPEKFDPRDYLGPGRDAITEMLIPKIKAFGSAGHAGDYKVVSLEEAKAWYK
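Giardia FBPA (40 nM reagent) was preincubated 10 min at RT with compound (up to 57.5 uM final), then substrate plus GAPDH/TPI/NAD/arsenate coupling system with diaphorase/resazurin was added; resorufin fluorescence (525/598 nm) was read after 20 min.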
AmpC inh detg: blocks E. coli AmpC beta-lactamase in detergent assay; P00811; AmpC hydrolysis of nitrocefin, absorbance 480 nm, 0.01% Triton; Potency, µM (top dose mostly 114 µM), without a hit: top-dose activity change, negative = inhibition, actives largely listed as inhibitors; actives 0.041% (n = 370,000);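 note: 0% = no-compound wells and -100% = no-enzyme wells; nearly all actives have a fitted effect of over 25% in size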
Target sequence (P00811 whole entry, looked up): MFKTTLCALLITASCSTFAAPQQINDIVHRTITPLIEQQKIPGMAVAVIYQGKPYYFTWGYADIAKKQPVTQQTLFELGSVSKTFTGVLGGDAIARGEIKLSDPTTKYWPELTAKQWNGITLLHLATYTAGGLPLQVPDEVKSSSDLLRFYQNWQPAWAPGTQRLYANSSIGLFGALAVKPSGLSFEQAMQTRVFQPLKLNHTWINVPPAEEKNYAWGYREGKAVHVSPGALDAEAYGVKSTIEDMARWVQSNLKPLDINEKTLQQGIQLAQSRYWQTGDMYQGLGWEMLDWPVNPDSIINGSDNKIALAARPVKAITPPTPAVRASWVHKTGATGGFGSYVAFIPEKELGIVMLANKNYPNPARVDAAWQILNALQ
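20 mM phosphate pH 7.0 + 0.01% (detergent screen) or 0.0001% Triton X-100; 5.3 nM AmpC reagent; cpd preinc 15 min RT; nitrocefin (800 uM stock) to start; A480 q20 s × 4 min; Activity was normalised to no-enzyme and no-compound control wells.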
AmpC inh no detg: inhibitors of E. coli AmpC beta-lactamase without detergent; AmpC nitrocefin hydrolysis, absorbance 480 nm, 0.0001% Triton; Potency, µM (top dose mostly 57.1 µM), for inactives: at the highest dose activity change, negative = inhibition, usual class: inhibitors; actives 0.52% (n = 330,000);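 note: plate controls were no compound for no effect and no enzyme for full effect; nearly all actives have a fitted effect of over 20% in size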
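20 mM phosphate pH 7.0 + 0.01% (detergent screen) or 0.0001% Triton X-100; 5.3 nM AmpC reagent; cpd preinc 15 min RT; nitrocefin (800 uM stock) to start; A480 q20 s × 4 min; Activity was normalised to no-enzyme and no-compound control wells.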
AMA1-RON2 inh: inhibitors of Plasmodium falciparum AMA1-RON2 interaction; actives 0.2% (n = 360,000); AlphaScreen AMA1-biotinylated RON2 peptide binding; Potency, µM (series often up to 58.2 µM), inactives show at the top dose activity change, negative = inhibition, most hits filed as inhibitors;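 note: 0% = vehicle wells and -100% = peptide control; nearly all actives have a fitted effect of over 45% in size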
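AMA1 (3D7) with his tag at 25 nM final met compounds first, then biotinylated RON2 peptide at 25 nM; detection used donor plus acceptor beads, 10 µg/mL apiece, read by AlphaScreen after 30 min at room temperature.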
LmPK inhibitor: LmPK (Leishmania mexicana) enzyme inhibition | purified LmPK, Kinase-Glo ATP luminescence, 1 h | Potency, µM (series often up to 57.5 µM), inactives show top-dose activity change, negative = inhibition, actives largely listed as inhibitors | actives 0.37% (n = 290,000) | AID 1721
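Pyruvate kinase activity monitored as ATP production (luciferase luminescence). Conditions: 0.1 nM enzyme, 0.5 mM PEP, 0.1 mM ADP, 1 h, RT; normalized against uninhibited and no-enzyme wells.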
The depositor's hits bear a star; ? = inconclusive; . = no result given; [ ] = another dose, or the depositor's remark. Rows were chosen to be rich in hits. Some 1.3% of all compounds tested hit in one or more screens of this group. Calls come from the whole dose curve; as a rule, active = well fitted curve in the direction sought with a large enough effect; inconclusive = small, poorly fitted or top-dose-only effect, or another doubt; inactive = no such curve, though single readings can be large; an effect the other way counts as inactive or inconclusive. Unless noted, % is set by controls: 0 for no effect and ±100 for the full control effect; potency is the fitted concentration of half-maximal effect.

SMILES	FBPA Giardia inh	AmpC inh detg	AmpC inh no detg	AMA1-RON2 inh	LmPK inhibitor
Cc1cccc(Cn2c(=O)n(CCCC(=O)NCc3ccccc3Cl)c(=O)c3ccccc32)c1	.	-6%	.	.	.
O=S(=O)(Nc1cc(O)cc2cccnc12)c1ccc(Br)s1	3.2µM*	.	.	.	.
Cc1cc(C)c2c(=O)n(CC(=O)NCCCN3CCN(c4ccccc4F)CC3)sc2n1	-14%	?	-7%	-1%	-26%
COc1cc(C(O)c2nc(-c3ccc(N(C)C)cc3)cs2)ccc1F (configuration not stated)	.	.	.	20µM*	.
O=C(C[C@H]1C[C@@H]2c3cc(NC(=O)c4ccc5c(c4)OCO5)ccc3O[C@@H]2[C@H](CO)O1)NCc1cc(F)ccc1F	.	.	.	-11%	.
CCc1nnc(-n2nc(C)cc2-c2ccccc2)n1N	?	?	-10%	0%	-1%
CN1CCc2cc(O)cc3c2[C@H]1Cc1ccc(O)c(O)c1-3	.	.	.	10µM*	.
N#Cc1ccc(C=NN2CCCCCC2)cc1	.	.	.	28µM*	.
CCC(=O)c1ccc(OC(=O)C2CCN(C3=NS(=O)(=O)c4ccccc43)CC2)cc1	.	5%	-15%	0%	.
C/C(=N\NC(=O)c1cc2ccccc2cc1O)c1cc2ccccc2o1	-19%	4%	16µM*	143%	6%
COc1ccc(OC)c(CCNC(=O)c2cc3cccc4c3n2CC(C)S4)c1 (configuration not stated)	.	2%	.	.	.
CCCN1CCc2cccc3c2C1Cc1ccc(O)c(O)c1-3 (configuration not stated)	13µM*	.	.	.	.
COc1ccc(CSc2nc3ccccc3[nH]2)cc1	-5%	-1%	-25%	-2%	16µM*
COc1cc(/C=C/C(=O)C2C(=O)C=C(C)OC2=O)cc(OC)c1O (configuration not stated)	?	-9%	25%	-7%[11.6 µM]	-13%
CCOC(=O)CNC(=O)N1CCCC(Cc2ccccc2)(C(=O)OCC)C1 (configuration not stated)	.	.	.	7%	.
CC(=O)c1cc(-c2ccccc2)n(CCC(=O)NCCc2ccccc2)c1C	.	7%	.	.	.
O=C(Nc1cccc([N+](=O)[O-])c1)c1cc2ccccc2cc1O	-25%	0%	13µM*	44%	6%
CN(C)c1ccc(C=c2c3ccccc3n3c2cc(-c2ccccc2)[n+]3C)cc1	.	.	.	32µM*	.
C/C(=N\NC(=O)c1c(Cl)c(C)nn1C)c1ccc(NC(=O)C2CCC2)cc1	.	-10%	56%	69%	-4%
Brc1cc2c(cc1CN1CCN(c3ccccc3)CC1)OCCO2	-4%	5%	-4%	7.9µM*	-7%
O=C(Nc1c(C(=O)N2CCN(c3ccccc3)CC2)oc2ccccc12)c1ccco1	.	-5%	.	.	.
CC(C)Cn1c(Cc2ccccc2)n[nH]c1=S	-1%	10%	-17%	13%	11µM*
COc1ccc2c(c1)-c1c(sn(-c3ccccc3)c1=S)C(C)(C)N2	-8%	-13%	-32%	13µM*	-3%
CSCC[C@H](NC(=O)[C@H](Cc1c[nH]c2ccccc12)NC(=O)CCNC(=O)OC(C)(C)C)C(=O)N[C@@H](CC(=O)O)C(=O)N[C@@H](Cc1ccccc1)C(N)=O	-1%	.	.	.	.
COc1ccc(/C=C/C(=O)C2C(=O)C=C(C)OC2=O)cc1O (configuration not stated)	?	-12%	-58%	8%	16µM*
SMILES	FBPA Giardia inh	AmpC inh detg	AmpC inh no detg	AMA1-RON2 inh	LmPK inhibitor
Cn1c(CO)c(-c2ccccc2)c2cc([N+](=O)[O-])ccc21	1%	?	-32%	-10%	3%
CC[C@@H](NCCCn1cnc2c(SC)ncnc21)c1ccccc1	.	.	.	-8%	.
COc1cccc(C(=O)Nc2c(C(N)=O)oc3ccccc23)c1	0%	?	7.1µM*	1%	4%
Cc1ccccc1OCc1nc2ccccc2[nH]1	-13%	3%	-14%	-7%	18µM*
COc1cccc(C(=O)Nc2ccc(-c3nc4ccccc4o3)c(O)c2)c1	-3%	-1%	4µM*	33%	14%
Cc1ccc(S(=O)(=O)n2c(N)nc3ccccc32)cc1	0%	-13%	-20%	0%	2%
COC(=O)c1ccccc1CSc1nsc(/C=C/N(C)C)c1C#N	-8%	-1%	28µM*	0%	-3%
CC(C)(C)NC(=O)C1(C)CCC(=O)N1C1CCN(Cc2ccccc2)CC1 (configuration not stated)	.	.	.	-1%	.
CC(C)Nc1ncnc2c1ncn2[C@H]1CN(Cc2ccccc2)C[C@@H](CO)O1	.	.	.	0%	.
COc1ccc(NC(=O)c2cccc([N+](=O)[O-])c2)cc1	-18%	11%	-32%	1%	-4%
CN(C)c1ccc(C=c2c3ccccc3n3c2cc(-c2ccc(Cl)cc2)[n+]3C)cc1	.	.	.	18µM*	.
COc1ccc(O)c(/C=N/n2c(-c3ccco3)csc2=Nc2cccnc2)c1	1%	-6%	-9%	43%	2%
C=CCN1C=C/C(=C\C=C(C#N)C#N)c2ccccc21	-5%	-15%	-14%	14µM*	-25%
Cc1ccc(CN2CCN(/N=C/c3ccc(C)s3)CC2)cc1	3%	?	-29%	25µM*	-2%
Cc1cccc(CSc2ccc(S(=O)(=O)N3CCCC3)cn2)c1	.	?	-11%	52%	.
COc1cc(N(C)C)ccc1C=c1c2ccccc2n2c1cc(-c1ccccc1)[n+]2C	.	.	.	13µM*	.
COc1ccc(-c2cc(CNc3nc(NCc4ccccc4OC)nc4ccsc34)on2)cc1	.	.	.	-28%	.
COc1ccccc1NC(=O)Nc1nc(CC(=O)Nc2ccc(N(C)C)cc2)cs1	.	?	-48%	18µM*	.
COc1ccc2c(c1)-c1c(ssc1=S)C(C)(C)N2S(=O)(=O)c1ccc(C)cc1	0%	-11%	?	?	2%
Cc1nnc(SCC2=C(C(=O)O)N3C(=O)C(NC(=O)Cn4nc(C(F)F)c(Cl)c4C)C3SC2)s1 (configuration not stated)	4µM*	-10%	94%	32%	-1%
COc1ccc(-n2sc3c(c2=S)-c2cc(OC)ccc2NC3(C)C)cc1	3%	-2%	-31%	22µM*	3%
Cc1ccc(CNC(=O)CSc2ncc3c(n2)-c2ccc(Cl)cc2N(Cc2ccccc2)S3(=O)=O)cc1	.	-5%	.	.	.
Cc1ccc(N2C(=O)N(CC(=O)N3c4ccccc4CC3C)C(=O)C2C)cc1 (configuration not stated)	.	?	5%	0%	.
COc1ccc(S(=O)(=O)N2CCN(Cc3ccccc3)CC2)c(C)c1	8%	-6%	47%	-1%	-1%
